Test results published in PubChem BioAssay AID651871 (Sanford-Burnham Center for Chemical Genomics, 2012).

System: HL-1
Test: cardiomyocyte survival under oxidative or metabolic stress – cell-based, panel, H9c2 and HL-1, ATP luminescence, set 2, SAR follow-up (AID 651871);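 also: cells exposed to stressor for 2 h before ATP readout; reference of the scale not given here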
Settings: H9c2/HL-1 cardiomyocytes, 2-deoxyglucose stress, with 2-deoxyglucose, run 2, at 19.8 µM (top of the series)

Compound `COc1ccc2c(c1OC)C(=O)N1c3ccccc3C(=O)N(Cc3cccc(Cl)c3Cl)C21` (stereo unspecified) has an activity (protection/inhibition) of 23.7%.
